POLK inh: qHTS for Inhibitors of Polymerase Kappa; 400,000 compounds, 0.53% hits; purified Pol kappa, fluorescent DNA synthesis assay, 10 min; Potency, µM (doses to about 107 µM), usual class: inhibitors; DNA polymerase kappa (Homo sapiens), Q9UBT6
Target sequence (Q9UBT6 whole entry, looked up): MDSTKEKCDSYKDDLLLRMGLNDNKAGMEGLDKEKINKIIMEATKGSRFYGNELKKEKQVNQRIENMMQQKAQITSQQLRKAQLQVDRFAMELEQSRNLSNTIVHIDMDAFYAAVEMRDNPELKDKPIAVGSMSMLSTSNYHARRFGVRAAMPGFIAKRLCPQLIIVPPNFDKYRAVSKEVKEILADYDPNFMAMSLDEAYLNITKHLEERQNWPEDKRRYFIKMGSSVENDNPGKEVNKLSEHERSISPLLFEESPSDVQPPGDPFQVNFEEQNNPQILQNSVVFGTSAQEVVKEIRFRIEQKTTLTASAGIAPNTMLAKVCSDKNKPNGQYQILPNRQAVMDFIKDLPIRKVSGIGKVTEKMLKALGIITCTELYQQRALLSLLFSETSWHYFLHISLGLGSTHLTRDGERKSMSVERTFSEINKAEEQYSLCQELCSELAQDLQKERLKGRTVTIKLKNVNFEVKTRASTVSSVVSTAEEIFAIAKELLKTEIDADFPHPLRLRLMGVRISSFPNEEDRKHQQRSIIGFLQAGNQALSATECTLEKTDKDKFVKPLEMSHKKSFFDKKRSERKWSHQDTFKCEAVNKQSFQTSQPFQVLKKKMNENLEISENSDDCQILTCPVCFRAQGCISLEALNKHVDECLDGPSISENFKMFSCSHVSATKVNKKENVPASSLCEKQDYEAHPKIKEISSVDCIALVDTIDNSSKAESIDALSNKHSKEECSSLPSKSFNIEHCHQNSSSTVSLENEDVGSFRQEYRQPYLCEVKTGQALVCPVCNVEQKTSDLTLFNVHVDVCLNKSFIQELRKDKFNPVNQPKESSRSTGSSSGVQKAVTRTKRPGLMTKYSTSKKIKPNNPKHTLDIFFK
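Here, compound and 10 nM enzyme are combined for 15 min at room temperature; adding 50 nM substrate (final) starts DNA synthesis, tracked by fluorescence at 0 and 10 min against buffer-only wells.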
WRN helicase inh: qHTS for Inhibitors of WRN Helicase. WRN helicase unwinding, fluorescent forked duplex, kinetic. Potency, µM (titrated, usually from 114 µM), hits mostly inhibitors. 360,000 compounds, 0.46% hits; also: nearly all actives have a fitted effect of over 55% in size
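Kinetic fluorescence helicase assay: unwinding of a quenched forked DNA duplex (100 nM final) with 2 mM ATP final raises red fluorescence (525/598 nm). Compounds sat 15 min at room temperature with 20 nM WRN beforehand.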
Pol eta inh: qHTS for Inhibitors of Polymerase Eta; DNA polymerase eta (Homo sapiens), Q9Y253; AID 588591, 2011; 390,000 compounds, 1.2% hits; Potency, µM (doses to about 114 µM), usual class: inhibitors; recombinant Pol eta, fluorescent DNA replication assay
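Pol eta (10 nM) was preincubated with compounds for 15 min at room temperature, after which fluorescent replication substrate (50 nM final) was added to start the reaction. Fluorescence was read kinetically at 0 and 10 min.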
Pol beta inh: qHTS Assay for Inhibitors of DNA Polymerase Beta. P06746. 340,000 compounds, 1.3% hits. Potency, µM (series often up to 114 µM), most hits filed as inhibitors. Pol beta primer extension/strand displacement, fluorescence kinetic
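Reaction started by 50 nM substrate onto compound-treated Pol beta (10 nM, 15 min preincubation, room temperature); plates read at 0 min and 10 min. Normalized concentration-effect data fitted by four-parameter Hill equation.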
Pol iota inh: qHTS for Inhibitors of Polymerase Iota. Pol iota fluorescent replication assay, 10 min. Potency, µM (top dose mostly 115 µM), most hits filed as inhibitors. 390,000 compounds, 1% hits
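Fluorescent replication assay read twice, at 0 min and 10 min after adding 50 nM (final) substrate. Enzyme (10 nM) and compounds were first incubated 15 min at room temperature; enzyme-free buffer wells were negative controls.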
FEN1 inhibitor: qHTS Assay for the Inhibitors of Human Flap endonuclease 1 (FEN1); 390,000 compounds, 0.35% hits; Potency, µM (series often up to 114 µM), actives largely listed as inhibitors; Recombinant FEN1 flap cleavage, fluorescence, 15 min; P39748; also: nearly all actives have a fitted effect of over 65% in size
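Enzyme 10 nM, 15 min RT preincubation with compound; start with substrate 50 nM final; reads at 0 and 15 min; qHTS titration, four-parameter Hill fit.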
Hits are given with their value; n = inactive; u = inconclusive; x = not tested or not shown; [ ] = dose if it differs, or a comment. This is a sample that favours compounds with a hit; in the whole collection about 2.4% have one here. Calls follow the shape of the dose curve; as a rule, active = well fitted curve in the direction sought with a large enough effect; inconclusive = small, poorly fitted or top-dose-only effect, or another doubt; inactive = no such curve, though single readings can be large; an effect the other way counts as inactive or inconclusive.

SMILES | POLK inh | WRN helicase inh | Pol eta inh | Pol beta inh | Pol iota inh | FEN1 inhibitor
CC(C)CNc1ncnc2oc(-c3ccco3)c(-c3ccco3)c12 | n | x | x | x | u | u
CCCCOC(=O)c1c(C)oc2c1cc(NS(=O)(=O)c1cc(OC)ccc1OC)c1ccccc12 | n | x | n | n | n | n
COc1cccc(N2CCN(S(=O)(=O)c3cn(C)c(C)n3)CC2)c1 | n | x | n | n | n | n
CC(=O)c1c(C)oc2ccc(NS(=O)(=O)c3ccc(O)c(C(=O)O)c3)cc12 | n | n | 25µM | u | u | n
CCc1cccc(NC(=O)Cn2nc3c4cc(F)ccc4n(Cc4cccc(C)c4)cc-3c2=O)c1 | n | x | n | n | n | n
COc1ccc(CC(=O)n2[nH]c(=O)ccc2=O)cc1OC | n | 22.4µM | n | n | n | n
CCC(=O)N1CCc2cc(Br)cc(S(=O)(=O)N3CCCC(C(=O)NCc4ccc(OC)cc4)C3)c21 (stereo not given) | n | x | n | n | n | n
CN(C)c1cc(F)c(C=O)cc1F | n | x | x | x | n | n
Cc1cccc(C(=O)Nc2ccc(C(=O)N/N=C/c3ccc4c(c3)OCO4)cc2)c1 | n | n | n | 35µM | n | n
O=C1CN(S(=O)(=O)c2cc(C(=O)O)ccc2Cl)c2ccccc2N1 | n | u | 50µM | 50µM | u | n
Cc1ccc(C)c(N2CCN(S(=O)(=O)c3ccc4c(c3)CCN4C(=O)CCC(=O)O)CC2)c1 | n | n | n | n | n | n
COc1cccc(NCc2nnc(SC(C(=O)N(C)C)c3ccccc3)n2C2CCCCC2)c1 (stereo not given) | n | x | x | x | n | n
O=C(O)c1ccccc1N/N=C/c1cc(Br)cc(Br)c1O | n | n | 79.4µM | u | u | u
COC(=O)c1sccc1S(=O)(=O)N1CCN(c2ccccc2)CC1 | n | x | n | n | n | n
NC(=S)N=Nc1c(O)cc(O)c2[nH]c(=O)ccc12 | u | 15.8µM | 1.78µM | x | 3.16µM | 12.6µM
CC(C)c1ccc(NC(=O)COC(=O)CC2CCCC2)cc1 | n | n | n | x | n | u
Cc1ccc(OCCCCn2c(CCNC(=O)C3CCCCC3)nc3ccccc32)cc1 | n | x | x | x | n | n
COc1ccccc1C(=O)N/N=C/C(C)=C/c1ccccc1 | n | n | n | u | n | n
Cc1ccc(-n2ncc3c(NC4CCCCC4)ncnc32)cc1 | n | x | n | n | n | n
COc1ccc(C(=O)N2CCC3(CCCN(Cc4ccccc4)C3)CC2)cc1 | n | x | x | x | x | x
Cc1ccc(CNC(=O)c2sc3nc(-c4ccccc4)cn3c2C)cc1 | n | x | n | n | n | 89µM
COc1ccc(NC(=O)c2oc3ccccc3c2NC(=O)C23CC4CC(CC(C4)C2)C3)c(OC)c1 | n | x | n | n | n | n
Cc1ccnc2c(Cl)c(Cl)ccc12 | n | x | x | x | n | n
COc1cc(C(=O)N2CCN(c3ccc(Nc4ccccc4)nn3)CC2)cc(OC)c1OC | n | x | n | n | n | n
c1coc(-c2nc(-c3ccco3)c(-c3ccco3)nc2-c2ccco2)c1 | 8.9µM | 20µM | 4µM | 2.5µM | u | 35µM
SMILES | POLK inh | WRN helicase inh | Pol eta inh | Pol beta inh | Pol iota inh | FEN1 inhibitor
CC(C)(C)c1cc(-c2csc(Nc3ccccc3)[n+]2Cc2ccc(C(=O)O)cc2)cc(C(C)(C)C)c1O | n | u | 32µM | n | u | u
O=C1C2CC=C(Cl)CC2C(=O)N1c1ncn[nH]1 (stereo not given) | n | n | 22µM | 28µM | u | n
Cc1cc(C(=O)CSc2nnnn2C)c(C)n1Cc1ccco1 | n | n | n | u | 79µM | n
O=C(NN=C1CCN(Cc2ccccc2)CC1)c1cc2ccccc2cc1O | u | n[11.6 µM] | u | n | 79µM | n
Cc1cc(OCC(=O)Nc2ccc(CN3CCOCC3)cc2)c2c(C)c(C)c(=O)oc2c1 | n | n | n | n | n | n
CCC(C)C(N)C1=NC(C(=O)N[C@@H](CC(C)C)C(=O)N[C@H](CCC(=O)[O-])C(=O)N[C@H](C(=O)N[C@H]2CCCCNC(=O)[C@H](CC(N)=O)NC(=O)[C@@H](CC(=O)[O-])NC(=O)[C@H](Cc3cnc[nH]3)NC(=O)[C@@H](Cc3ccccc3)NC(=O)[C@H]([C@@H](C)CC)NC(=O)[C@@H](CCCN)NC2=O)[C@@H](C)CC)CS1.[Zn+2] (stereo not given in full) | u | n | u | x | 0.89µM | 8.9µM
O=C(O)c1ccc2c(ccc3nn(-c4ccc(/C=C/c5ccc(-n6nc7ccc8cc(C(=O)O)ccc8c7n6)cc5[S+](=O)([O-])[O-])c([S+](=O)([O-])[O-])c4)nc32)c1 | 1.8µM | x | x | x | u | 3.2µM
N#Cc1c(Cl)nc(N/N=C/c2ccccc2)c(Cl)c1Cl | n | n | n | 20µM | n | n
CCc1nnc(NS(=O)(=O)c2ccc(NC(=S)NC(=O)/C=C/c3ccc(OC)cc3)cc2)s1 | u | u | n | n | 45µM | 50µM
COc1cc2sc3ccc(-c4ccc5[nH]ccc5c4)cc3c(=O)c2cc1OC | n | n | n | x | 79µM | n
COc1cc(/C=C2\SC(=O)N(c3ccc(Cl)cc3)C2=O)cc([N+](=O)[O-])c1O | u | u | n | 56.2µM | 6.31µM | u
CC(C)CCNC(=O)c1ccc2c(c1)NC(=O)C(C(C)C)N2 (stereo not given) | n | x | n | n | n | n
COC/C=C/C1=CC2=CC(=O)C(C)(OC(=O)c3cnc4ccccc4n3)C(=O)C2=CN1c1ccccc1 (stereo not given) | 79µM | n | 25µM | u | u | n
CC1=NN(c2nc(-c3ccc(F)cc3)cs2)C(=O)C1 | n | n | n | n | u | n
CCN(CC)C(=O)CC(c1ccc(OC)cc1)c1c(OC)cc(OC)c2c(-c3ccccc3)cc(=O)oc12 (stereo not given) | 79.4µM | x | x | x | u | n
Cc1c([N+](=O)[O-])cc(C(=O)Oc2ccc(Br)cc2C(=S)N2CCCCC2)cc1[N+](=O)[O-] | n | n | u | n | 89µM | n
C=Cc1c(C)/c2[n-]/c1=C\c1[n-]c(c(CC)c1C)/C=c1\[n-]c3c(c1C)C(=O)C(C(=O)[O-])C=3c1[n-]c(c(C)c1CCC(=O)[O-])\C=2.[Cu].[Na+].[Na+] (stereo not given) | 0.89µM | x | x | x | x | x
Cc1oc2cc3oc(=O)c(CC(=O)N[C@H](C(=O)N[C@@H](C(=O)O)c4ccccc4)C(C)C)c(C)c3cc2c1C | u | n | n | n | 79µM | n
O=C(CCN1CCN(c2ccccc2)CC1)N/N=C/c1ccc(O)c(O)c1O | 3.5µM | 40µM | 22µM | 2.8µM | 1.3µM | 28µM
Cc1ccc2nc(-c3ccc(NC(=O)CSc4ccccc4)cc3)[nH]c2c1 | n | n | n | 22µM | 35µM | n
O=C(Nc1nc2c(F)cc(F)cc2s1)C1CC(=O)N(Cc2ccco2)C1 (stereo not given) | u | n[11.6 µM] | 50.1µM | 28.2µM | 28.2µM | n
Cc1ccc(-n2c(O)c(/C=N/c3ncn[nH]3)c3ccccc3c2=O)cc1 | n | u | n | 13µM | n | n
